Results published in PubChem BioAssay AID1159580 (chemical genetic matrix, 2015).
Where “and” joins values, the source holds several entries; their conditions need not be identical. Equal values may be shown once. Among all 5,500 compounds or so, about 2,000 (36%) were called active. Roughly 18% stayed inconclusive and do not appear here. No stated cut-off is given here; in the data, active means normalized growth mostly below about 0.91 (no sharp cut-off); inconclusive means no clear call, values can overlap the other calls; inactive means mostly above about 0.92. This is one part of the list.

Experiment: chemical genetic growth profiling, strain panel (AID 1159580);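 further: tested at 20 µM; growth read once vehicle control cultures reached saturation at 30 °C; 1 = growth at the plate median or of vehicle wells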
Conditions: S. cerevisiae deletion strains, growth OD

Measured: normalized growth

O=C(O)c1cc2cc(Cl)ccc2[nH]1
inactive: locus YAL013W, strain DEP1, stronger effect = lower value 1.01 | locus YAL021C, strain ccr4, stronger effect = lower value 0.995 | locus YAL026C, strain drs2, stronger effect = lower value 0.988 | locus YAL030W, strain snc1, stronger effect = lower value 0.989 | locus YBL061C, strain skt5, stronger effect = lower value 0.991 | locus YBR009C, strain hhf1, stronger effect = lower value 0.978 | locus YBR021W, strain FUR4, stronger effect = lower value 0.998 | locus YBR023C, strain chs3, stronger effect = lower value 0.986 | locus YBR171W, strain sec66, stronger effect = lower value 0.986 | locus YBR229C, strain ROT2, stronger effect = lower value 1.01 | locus YBR231C, strain swc5, stronger effect = lower value 0.987 | locus YBR279W, strain paf1, stronger effect = lower value 0.995 | locus YCL011C, strain gbp2, stronger effect = lower value 0.985 | locus YCL016C, strain dcc1, stronger effect = lower value 0.988 | locus YCL029C, strain bik1, stronger effect = lower value 0.983 | locus YCL061C, strain MRC1, stronger effect = lower value 0.984 | locus YCL069W, strain vba3, stronger effect = lower value 0.993 | locus YCR088W, strain abp1, stronger effect = lower value 0.975 | locus YDL005C, strain med2, stronger effect = lower value 0.987 | locus YDL035C, strain GPR1, stronger effect = lower value 1.02 | locus YDL040C, strain nat1, stronger effect = lower value 0.989 | locus YDL074C, strain BRE1, stronger effect = lower value 1.05 | locus YDL101C, strain DUN1, stronger effect = lower value 1.03 | locus YDL134C, strain PPH21, stronger effect = lower value 1.01 | locus YDL185W, strain tfp1, stronger effect = lower value 0.973 | locus YDL192W, strain arf1, stronger effect = lower value 0.989 | locus YDR001C, strain nth1, stronger effect = lower value 0.981 | locus YDR069C, strain doa4, stronger effect = lower value 0.983 | locus YDR101C, strain arx1, stronger effect = lower value 0.971 | locus YDR137W, strain rgp1, stronger effect = lower value 0.999 | locus YDR150W, strain NUM1, stronger effect = lower value 1.01 | locus YDR159W, strain sac3, stronger effect = lower value 0.977 | locus YDR162C, strain NBP2, stronger effect = lower value 1.05 | locus YDR195W, strain ref2 0.998 | locus YDR297W, strain sur2, stronger effect = lower value 0.997 | locus YDR318W, strain mcm21, stronger effect = lower value 0.984 | locus YDR334W, strain swr1, stronger effect = lower value 0.986 | locus YDR335W, strain msn5, stronger effect = lower value 0.988 | locus YDR388W, stronger effect = lower value 0.98 | locus YDR392W, strain spt3, stronger effect = lower value 0.953 | locus YDR502C, strain sam2, stronger effect = lower value 0.998 | locus YEL003W, strain gim4, stronger effect = lower value 1 | locus YEL037C, strain rad23, stronger effect = lower value 0.98 | locus YEL061C, strain CIN8 (second series), stronger effect = lower value 0.981 | locus YEL061C, strain CIN8, stronger effect = lower value 1 | locus YER015W, strain faa2, stronger effect = lower value 0.993 | locus YER016W, strain bim1, stronger effect = lower value 0.984 | locus YER110C, stronger effect = lower value 0.982 | locus YER111C, strain swi4, stronger effect = lower value 0.98 | locus YER155C, strain BEM2 (second series), stronger effect = lower value 0.972 | locus YER155C, strain BEM2, stronger effect = lower value 1.01 | locus YER167W, strain BCK2, stronger effect = lower value 1.01 | locus YFR010W, strain ubp6, stronger effect = lower value 0.986 | locus YGL078C, strain dbp3, stronger effect = lower value 0.979 | locus YGL086W, strain mad1, stronger effect = lower value 0.977 | locus YGL167C, strain pmr1, stronger effect = lower value 0.988 | locus YGL173C, strain kem1, stronger effect = lower value 0.984 | locus YGL227W, strain vid30, stronger effect = lower value 0.973 | locus YGL240W, strain doc1, stronger effect = lower value 0.984 | locus YGL248W, strain PDE1, stronger effect = lower value 1.01 | locus YGL253W, strain hxk2, stronger effect = lower value 0.994 | locus YGR078C, strain PAC10, stronger effect = lower value 1.03 | locus YGR135W, strain pre9, stronger effect = lower value 0.994 | locus YGR229C, strain SMI1, stronger effect = lower value 1.02 | locus YGR252W, strain gcn5, stronger effect = lower value 0.928 | locus YHR013C, strain ard1, stronger effect = lower value 0.973 | locus YHR027C, strain rpn1, stronger effect = lower value 0.988 | locus YHR030C, strain SLT2, stronger effect = lower value 0.997 and 0.95 | locus YHR079C, strain IRE1 (second series), stronger effect = lower value 0.984 | locus YHR079C, strain IRE1, stronger effect = lower value 0.932 | locus YHR094C, strain hxt1, stronger effect = lower value 0.984 | locus YHR129C, strain ARP1, stronger effect = lower value 1.01 | locus YHR142W, strain chs7, stronger effect = lower value 0.984 | locus YHR200W, strain rpn10, stronger effect = lower value 0.99 | locus YIL066C, strain RNR3, stronger effect = lower value 1.01 | locus YIL073C, strain SPO22, stronger effect = lower value 1.02 | locus YIL125W, strain kgd1, stronger effect = lower value 0.979 | locus YIR030C, strain dcg1, stronger effect = lower value 0.991 | locus YJL092W, strain hpr5, stronger effect = lower value 0.98 | locus YJL095W, strain BCK1 (second series), stronger effect = lower value 0.983 | locus YJL095W, strain BCK1, stronger effect = lower value 1.03 and 0.942 | locus YJL115W, strain asf1, stronger effect = lower value 0.992 | locus YJL129C, strain trk1, stronger effect = lower value 0.99 | locus YJL134W, strain LCB3, stronger effect = lower value 1.01 | locus YJL154C, strain vps35, stronger effect = lower value 0.985 | locus YJL164C, strain tpk1, stronger effect = lower value 0.99 | locus YJL166W, strain qcr8, stronger effect = lower value 0.995 | locus YJL168C, strain set2, stronger effect = lower value 0.986 | locus YJL187C, strain SWE1 (second series), stronger effect = lower value 1.02 | locus YJL187C, strain SWE1, stronger effect = lower value 0.992 | locus YJR043C, strain POL32, stronger effect = lower value 0.984 | locus YJR066W, strain TOR1, stronger effect = lower value 0.903
